Shown are actives, neighbours in structure and some others; about 3.5% of the full set was active somewhere.
C8 TRAIL sens – viability loss with TRAIL in NB7+C8 cells, primary screen, TRAIL sensitizer project, cell-based, ATPlite luminescence. inhibition (viability loss, TRAIL sensitization), % at 10 µM. hit rate 1% among 360,000;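 active = compounds causing at least 50% loss of cell viability in the single-dose screen, relative to plate controls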
TWEAK Fn14 block – inhibitors of TWEAK-Fn14 signaling, primary screen, luciferase reporter cells, uHTS; AID 1159606, 2016; inhibition, % at 10 µM; hit rate 2% among 360,000; TWEAK-stimulated Fn14 reporter cells, luciferase luminescence, 8 h; in the data active = inhibition above about 50%
TROY signal inh – inhibitors of TROY-driven NF-kB signaling, primary screen, Q293 LMP1-TROYcd cells, NF-kB luciferase, uHTS | AID 1347056, 2019 | Q293 LMP1-TROYcd NF-kB luciferase reporter, 4 h | hit rate 0.98% among 360,000 | inhibition, % at 10 µM;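 active = compounds whose plate-normalised and pattern-corrected inhibition of the luciferase reporter signal at the single screening dose is 50% or more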
Platelet DG rel – inhibitors of platelet dense granule secretion, primary screen, cell-based, MLPCN, human platelets; human platelet-rich plasma, SFLLRN dense granule ATP release, luminescence; AID 1663, 2009; hit rate 0.22% among 300,000; inhibition, %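 (compounds screened at 7.5 µM in platelet-rich plasma)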;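 active = mean replicate score, as percent of positive control, at or above 50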
HSP90 inh – HSP90 inhibitors, primary screen, cell lysate, luminescence | Heat shock protein HSP 90 (rabbit reticulocyte lysate; luciferase refolding) | Rabbit reticulocyte lysate, luciferase refolding luminescence, 3 h | inhibition, % at 5.6 µM | hit rate 0.91% among 290,000 | AID 1789, 2009;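 active = inhibition above the screen-wide mean plus 3 SD, computed separately per campaign, cut at about 16% in these data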;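 note: inhibitors lower the luminescence because luciferase stays unfolded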
PPC-1+TRAIL kill – compounds killing PPC-1 cancer cells with TRAIL present, primary screen, TRAIL potentiator project, ATPLite luminescence, uHTS; PPC-1 cells + TRAIL, ATPLite viability luminescence; cell killing (% activity), % at 4 µM or 5 µM; hit rate 0.41% among 220,000; AID 1443, 2008;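 active = cell killing above 50% in the first pass at 4 µM, then a duplicate retest at 5 µM averaging 50% or more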
Large screens that a line does not name were inactive.

Nc1nc(F)nc2c1ncn2[C@@H]1O[C@H](CO)[C@@H](O)[C@H]1O	C8 TRAIL sens 57, TWEAK Fn14 block 87, TROY signal inh 51, Platelet DG rel 77 (no result: HSP90 inh, PPC-1+TRAIL kill)
Cc1ccc(N(C)C(=O)C2CCCN2S(=O)(=O)c2ccc3c(c2)n(C)c(=O)c(=O)n3C)cc1 (stereo not given)	TWEAK Fn14 block 66
COc1ccc(-c2csc3nc(C(C)(C)C)oc(=O)c23)cc1OC	none
c1ccc(Oc2ncnc3sccc23)cc1	none
Cn1c(CCC(=O)O)nc2cc(S(=O)(=O)N3CCCC3)ccc21	none (no result: Platelet DG rel, HSP90 inh, PPC-1+TRAIL kill)
N/C(=N\OC(=O)c1cccc(Br)c1)c1ccc([N+](=O)[O-])cc1	none (no result: PPC-1+TRAIL kill)
COc1ccc(-c2cc3nc[nH]c(=O)c3s2)cc1	C8 TRAIL sens 60.7
CCOC(=O)c1cnc(-n2nc(C)cc2C)nc1NC1CCCCC1	TROY signal inh 54
CC(CCl)n1c(=O)c2ccccc2n1S(C)(=O)=O (stereo not given)	none (no result: Platelet DG rel, HSP90 inh, PPC-1+TRAIL kill)
COc1ccc(-c2ccc3oc(-c4ccc(OC)cc4)c(C#CCO)c3c2)cc1	TWEAK Fn14 block 53 (no result: HSP90 inh, PPC-1+TRAIL kill)
COc1ccc(NC(=O)CSc2nnc(-c3cccnc3)s2)cc1	none (no result: PPC-1+TRAIL kill)
Brc1ccc(-c2cn3ccccc3n2)cc1	C8 TRAIL sens 47
CC(C)Cn1c([N+](=O)[O-])nc2c1c(=O)[nH]c(=O)n2C	none
CCOC(=O)c1ccc(NC(=O)c2ccc(C)c(S(=O)(=O)N3CCOCC3)c2)cc1	C8 TRAIL sens 70.3, TWEAK Fn14 block 95.7, TROY signal inh 73.4
CC(CNC(=O)CCS(=O)(=O)c1ccc2c(c1)NC(=O)CO2)c1ccccc1 (stereo not given)	none (no result: PPC-1+TRAIL kill)
N/C(=N\OC(=O)c1cccc(Br)c1)c1ccc(Br)cc1	C8 TRAIL sens 59
COc1ccc(C2=NC(c3ccccc3)CO2)cc1 (stereo not given)	HSP90 inh 16.2 (no result: C8 TRAIL sens, TWEAK Fn14 block, TROY signal inh)
Cc1ccc(Cl)cc1NC(=O)CC(O)(C(F)(F)F)C(F)(F)F	TROY signal inh 53.5
Cc1cc(C2=NNC(=NCCc3ccccc3)SC2)c(C)n1-c1c(C)n(C)n(-c2ccccc2)c1=O	TWEAK Fn14 block 57
Cc1ccc(C)c(C(=O)NC(C)CCc2ccccc2)c1 (stereo not given)	none
CCCCCCCCCCCCCCCC[N+](C)(C)CCl	C8 TRAIL sens 90 (no result: Platelet DG rel, HSP90 inh, PPC-1+TRAIL kill)
N/C(=N\OC(=O)c1ccc2ccccc2c1)c1ccccc1Cl	C8 TRAIL sens 93 (no result: PPC-1+TRAIL kill)
CCOc1ccc(C(=O)C(CCC(CN(C)C)C(=O)c2ccc(OCC)cc2)CN(C)C)cc1 (stereo not given)	TWEAK Fn14 block 102, TROY signal inh 50
CN(C)S(=O)(=O)c1ccc(-c2cn3ccccc3n2)cc1	C8 TRAIL sens 60
Cc1cc(NC(=O)c2ccc3c(c2)OCO3)ccc1NC(=O)c1ccco1	Platelet DG rel 75
CC(C)S(=O)(=O)c1csc(C(=O)Nc2ccc(F)cc2)c1N	Platelet DG rel 57
COc1ccc(/C(N)=N/OC(=O)c2c(-c3ccccc3Cl)noc2C)cc1OC	C8 TRAIL sens 93 (no result: PPC-1+TRAIL kill)
COc1ccc(OC)c(NC(=O)C(=O)NNC(=O)C23CC4CC(CC(C4)C2)C3)c1	none
OCC1OC(n2cnc3c(SCc4ccccc4)ncnc32)C(O)C1O (stereo not given)	C8 TRAIL sens 55 (no result: Platelet DG rel, HSP90 inh, PPC-1+TRAIL kill)
O=C(Nc1c(F)c(F)c(F)c(F)c1F)C1CCCCC1	none (no result: TROY signal inh)
COc1cc(/C=C/C(=O)NCCn2c(C)cc3ccccc32)cc(OC)c1OC	none
Cc1c(Cl)ccc(S(=O)(=O)Nc2cccnc2)c1Cl	none (no result: PPC-1+TRAIL kill)
O=S(c1cc(Cl)cc(Cl)c1O)c1cc(Cl)cc(Cl)c1O	TROY signal inh 54 (no result: Platelet DG rel, HSP90 inh, PPC-1+TRAIL kill)
Cc1ccc(C(=O)Nc2ccc(Cl)cc2C(F)(F)F)c(Cl)c1	none
CN1/C(=C/C(=O)C2CC2)C(C)(C)c2ccccc21	none
Nc1nc(N)c2ncn(C3C=CC(CO)C3)c2n1 (stereo not given)	none (no result: Platelet DG rel, HSP90 inh, PPC-1+TRAIL kill)
COc1ccc(Cl)cc1NC(=O)C(C)N1CCN(c2ccccn2)CC1 (stereo not given)	none (no result: PPC-1+TRAIL kill)
CC(C)Oc1ccc(C(=O)NC2=NCCS2)cc1	C8 TRAIL sens 59
COc1ccc(-c2cn(Cc3ccc4c(c3)C(=O)c3ccccc3C4=O)nn2)cc1	none (no result: PPC-1+TRAIL kill)
COc1ccc2oc(=O)c(/C(C)=N/Nc3nc(-c4cc(C)ccc4C)cs3)cc2c1	none
COc1ccc(-c2csc(NC(=O)c3c(C)noc3C)n2)cc1F	TROY signal inh 77 (no result: Platelet DG rel, HSP90 inh, PPC-1+TRAIL kill)
O=C(NCc1ccc(F)cc1)C(c1ccccc1)c1ccccc1	TWEAK Fn14 block 54 (no result: PPC-1+TRAIL kill)
O=C(c1ccc(-c2ccccc2Cl)o1)N1CCN(S(=O)(=O)c2cccs2)CC1	none (no result: HSP90 inh, PPC-1+TRAIL kill)
CC1CN(S(=O)(=O)c2ccc(C(=O)OCc3ccc(C#N)cc3)cc2)CC(C)O1 (stereo not given)	none (no result: Platelet DG rel, HSP90 inh, PPC-1+TRAIL kill)
CS(=O)(=O)c1ccc(C(=O)OCC(=O)NC(=O)C2CCCCC2)cc1[N+](=O)[O-]	TWEAK Fn14 block 73, TROY signal inh 51
CCC1CN(C(=O)N2CCC(C(=O)NCc3cccc(OC)c3OC)CC2)c2cc(C)ccc2O1 (stereo not given)	none (no result: PPC-1+TRAIL kill)
COc1cc(OC)c(S(=O)(=O)N2CCCCC2)cc1S(=O)(=O)N1CCCCC1	TWEAK Fn14 block 83 (no result: TROY signal inh)
Cc1ccnc(NC(=O)c2ccc(OCC3CCCO3)cc2)c1 (stereo not given)	C8 TRAIL sens 90.8, TWEAK Fn14 block 82.7, TROY signal inh 56.8, Platelet DG rel inconclusive (no result: HSP90 inh, PPC-1+TRAIL kill)
O=C(O)Cn1nnc(-c2ccccc2)c1COc1ccccc1	none (no result: Platelet DG rel, HSP90 inh, PPC-1+TRAIL kill)
Cc1occc1C(=O)NC(C)CCc1ccccc1 (stereo not given)	TWEAK Fn14 block 52 (no result: TROY signal inh)
CN1C(N)=NC(=O)/C1=C\c1ccc(Br)cc1	none (no result: PPC-1+TRAIL kill)
COC(=O)c1[nH]c2c(c1C)C(=O)CC(c1cccc(OC)c1)C2 (stereo not given)	none (no result: PPC-1+TRAIL kill)
CCOC(=O)c1cc(OC(=O)Cc2ccc(OC)c(S(=O)(=O)N3CCOCC3)c2)cc(C(=O)OCC)c1	TROY signal inh 52.3 (no result: Platelet DG rel, HSP90 inh, PPC-1+TRAIL kill)
COc1ccc2c(c1OC)C(=O)OC2Nc1nc(-c2ccc(-c3ccccc3)cc2)cs1 (stereo not given)	C8 TRAIL sens 62
CNc1ccc(/C=C2\COc3ccccc3C2=O)cc1[N+](=O)[O-]	none
NC(Cc1ccc(C(F)(F)F)cc1)c1csc(Nc2ccc(C(=O)c3ccccc3)cc2)n1 (stereo not given)	none (no result: Platelet DG rel, HSP90 inh, PPC-1+TRAIL kill)
Cn1c(CSc2nc3ccccc3n2C)nc2ccccc21	none
CCN(Cc1ccccc1)S(=O)(=O)c1ccc(C(=O)N2CCN(c3nc4ccccc4s3)CC2)cc1	TWEAK Fn14 block 92.6
O=C(Nc1ccc2c(c1)OCCO2)C(c1cc2ccccc2o1)N1CCN(c2ccc(F)cc2)CC1 (stereo not given)	TWEAK Fn14 block 85, TROY signal inh 85 (no result: Platelet DG rel, HSP90 inh, PPC-1+TRAIL kill)
Cc1ccc(SCC(=O)OCC(=O)N(C)CC(=O)Nc2ccc(F)cc2)cc1C	none (no result: HSP90 inh, PPC-1+TRAIL kill)
Cc1nc2ccc(NC(=O)N3CCCCC3)cc2nc1C	TROY signal inh 50.4

Screening data: PubChem BioAssay, several laboratories
